CYP2C9 inhib – human CYP2C9 inhibition; P11712; CYP2C9 Supersomes, luciferin-H conversion, luminescence; inhibition, % at 5 µM; 20% of 96,000 active; AID 777;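 active = blocking of liver enzyme CYP2C9 beyond about 50% at 5 µM, limit read from the data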
CYP2C19 inhib – human CYP2C19 inhibition; inhibition, % at 5 µM; CYP2C19 Supersomes, luciferin-H EGE luminescence, 30 min; 21% of 96,000 active; P33261; AID 778;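 active = CYP2C19 inhibition above a set limit at 5 µM in the primary screen, cut at about 50% in these data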;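 note: plate controls were negative control wells for no effect and 2.5 mM tranylcypromine positive control for full effect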
CYP2C19 activ – increases human CYP2C19 enzyme activity; recombinant CYP2C19, luciferin-H EGE luminescence; hits give high values; 0 = fully inhibited enzyme, 1 = untreated enzyme; activation factor at 5 µM; 96,000 tested, under 10 active; AID 1025; P33261;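 active = activation factor of at least 2 at 5 µM in the primary screen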;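 note: 0 = wells with 2.5 mM tranylcypromine and 1 = vehicle-only wells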
CYP2C9 activ – CYP2C9 (human) activation; P11712; recombinant CYP2C9, luciferin-H conversion, luminescence; hits give high values; factor 1 = untreated enzyme, 0 = blocked; activation factor at 5 µM; 1.4% of 96,000 active; AID 1024;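 active = activation factor of 2 or more for CYP2C9 at a 5 µM dose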;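 note: 0 = sulfaphenazole-blocked wells and 1 = vehicle-only wells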
Cav3 T inh – blocks human Cav3.2 T-type calcium channel | B-score at 10 µM | AID 449739 | 4% of 100,000 active | Cav3.2-expressing cells, Fluo-4 calcium fluorescence FDSS; hits give low values;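 active = single-dose well whose peak fluorescence ratio is a statistical outlier from its plate by either plate-standardised score or position-corrected B-score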
* hit, by the source's call; . = no result given. Rows were chosen to be rich in hits. Some 27% of all compounds tested hit in one or more screens of this group.

SMILES	CYP2C9 inhib	CYP2C19 inhib	CYP2C19 activ	CYP2C9 activ	Cav3 T inh
O=C(Cc1cccs1)N(Cc1cccs1)C1(C(=O)NC2CCCC2)CCCCC1	9	16	0.8	0.9	-8.4*
CN(C1CCCCC1)S(=O)(=O)c1ccc(S(=O)(=O)N2CCN(C(=O)c3ccccc3F)CC2)cc1	4	8	0.9	1	0.0076
NC(=O)CC(NC(=O)c1ccccc1)c1ccc(NCCc2ccc(F)cc2)c([N+](=O)[O-])c1 (configuration not stated)	.	.	.	.	0.54
C=CCn1cc(C(=O)OC)c(=O)c2cc(S(=O)(=O)N(CC)CC)ccc21	1	4	1	1	1.3
O=C(CN1C(=O)CSC1=O)Nc1ccc2c(c1)OCCO2	2	-6	1.1	1	0.73
Cc1ccc2[nH]cc(C(=O)CN3CCN(c4ccccc4F)CC3)c2c1	18	21	0.8	0.8	0.87
CSc1nc(Cl)c(Cc2ccc(OC(C)C)cc2)c(N2CCOCC2)n1	62*	45	0.6	0.4	-0.55
CSc1nc(C)cc(-n2ccc(=O)[nH]c2=O)n1	-26	-20	1.2	1.3	0.16
COC(=O)c1ccc(NC(=O)CSCc2ccc(C)cc2)cc1	90*	75*	0.2	0.1	-0.29
CCOC(=O)N1CCN(C(=O)c2cc(-c3ccc(OCC)cc3)nc3ccccc23)CC1	76*	16	0.8	0.2	-2.1
CCOc1cc(/C=C2/C(=N)N3OC(C)=CC3=NC2=O)ccc1OCCOc1ccccc1	62*	41	0.6	0.4	0.29
COc1cccc(Cn2nnc(C(=O)Nc3cc(C)ccc3OC)c2N)c1	-26	14	0.9	1.3	0.88
O=C(Cn1nc(-c2ccccc2)nc1-c1ccccc1)N1CCOCC1	5	8	0.9	1	-0.57
COc1ccc(S(=O)(=O)N(C)c2ccc(C(=O)NCCC(C)C)cc2)cc1	92*	86*	0.1	0.1	-0.034
C=CCc1cccc2cc(C(=O)N3CCN(C(=O)c4ccco4)CC3)c(=O)oc12	-125	-7	1.1	2.3*	0.14
CCOC(=O)N1CCN(C(=O)COc2ccc(Cl)cc2)CC1	-13	38	0.6	1.1	0.58
Cc1nccn1-c1ncnc2sc3c(c12)CCCC3	5	22	0.8	0.9	0.87
O=C(CNC(=O)c1ccc(Oc2ccccc2)cc1)OC1CCCCC1=O (configuration not stated)	12	11	0.9	0.9	-0.79
CCc1ccc(NC(=O)CSc2nnc(SCC(=O)Nc3ccc(CC)cc3)n2N)cc1	62*	-7	1.1	0.4	-1
CCOC(=O)C1CCCN(S(=O)(=O)c2cn(C)c(=O)n(C)c2=O)C1 (configuration not stated)	16	78*	0.2	0.8	0.18
COc1ccc(Cc2nc(-c3ccccc3)no2)cc1	17	27	0.7	0.8	-2.4
COc1ccc(C2CC(=O)c3cnc(NC(=O)c4ccccc4)nc3C2)c(OC)c1 (configuration not stated)	48	47	0.5	0.5	-3.3*
O=C(Cc1ccc(F)cc1)Nc1ccc(F)c([N+](=O)[O-])c1	28	56*	0.4	0.7	-0.73
COC(=O)c1ccc(Cn2cc(Cl)cn2)cc1	53*	99*	0	0.5	-0.14
CCCCN(CCCNC(=O)c1c(C)cc(=O)oc1C)c1ccccc1	90*	51*	0.5	0.1	-0.76
SMILES	CYP2C9 inhib	CYP2C19 inhib	CYP2C19 activ	CYP2C9 activ	Cav3 T inh
COc1ccc(NC(=O)CS(=O)CC(=O)NC2CCCc3ccccc32)cc1 (configuration not stated)	4	-2	1	1	-1.1
CCOC(=O)c1c(CN2CCCCC2)n(C)c2cc(Br)c(OC)cc12	34	12	0.9	0.7	0.056
COC(=O)c1ccc(OCC(O)Cn2nnc3ccccc32)cc1 (configuration not stated)	82*	81*	0.2	0.2	0.29
Cc1ccc(CSc2nnc([C@@H]3CCCN3)o2)cc1	8	50*	0.5	0.9	0.98
Cc1ccc(Cn2cc(SCC(N)=O)c3ccccc32)cc1	.	.	.	.	0.48
CCCc1cc(C(=O)NNC(=S)NCc2ccccc2)cs1	22	22	0.8	0.8	-7.3*
Nc1ccc(S(=O)(=O)c2cccc(N)c2)cc1	-142	15	0.8	2.4*	1.3
CCOc1ccc(C2C=C(c3ccc(F)cc3)Nc3ncnn32)cc1 (configuration not stated)	59*	44	0.6	0.4	-0.72
O=C(NCc1cccs1)c1cc2c(s1)CCCC2	52*	64*	0.4	0.5	-2.7
CN(C)/C=C(\C(=O)c1ccc(Cl)cc1)c1nnnn1-c1ccc(Cl)cc1	.	.	.	.	0.042
C/C(=N\NC(=O)c1ccc(Br)cc1)c1ccccc1	28	61*	0.4	0.7	-0.032
CC(=O)CSc1nnc(-c2ccc(S(=O)(=O)N3CCC(C)CC3)cc2)o1	.	.	.	.	0.038
O=C(NCCCc1ccccc1)c1ccc(Br)o1	51*	96*	0	0.5	-0.11
FC(F)(F)c1nc2nncn2c2c1CCCCC2	-1	6	0.9	1	-0.52
Cc1cc(=O)oc2cc(OC(C)C)ccc12	4	7	0.9	1	-0.071
COc1c(C)cccc1C(=O)Nc1ccc(N2CCOCC2)c(Cl)c1	-71	11	0.9	1.7	-2.2
CC(=O)NC1(c2ccccc2)CCN(c2nc(C)cc(C)n2)CC1	97*	93*	0.1	0	1.1
COc1ccc(CNC(=O)CSc2nnnn2-c2ccccc2)cc1	73*	89*	0.1	0.3	-0.15
COC(=O)CCC(=O)Nc1sc2c(c1C#N)CCCC2	14	15	0.8	0.9	-0.22
CCOc1nc(-c2ccc(Cl)cc2Cl)ccc1C#N	1	40	0.6	1	-0.5
C/C(=N\Nc1nccnc1Cl)c1ccc([N+](=O)[O-])cc1	10	14	0.9	0.9	0.37
Cc1ccc(C23CC4CC(CC(NC(=O)N5CCN(C)CC5)(C4)C2)C3)cc1	30	36	0.6	0.7	1.6
O=c1c(-c2ccc3c(c2)OCCO3)coc2cc(O)cc(O)c12	-141	12	0.9	2.4*	0.069
Cc1ccc(-c2cn3cccnc3n2)cc1NC(=O)c1c(-c2ccccc2Cl)noc1C	45	54*	0.5	0.5	.
CCOC(=O)c1ccc(NC2c3ccccc3C(=O)N2c2ccccn2)cc1 (configuration not stated)	22	18	0.8	0.8	-0.24
COc1ccc(S(=O)(=O)N2CCC(C(=O)Nc3ccc(OC)c(OC)c3)CC2)cc1C	.	.	.	.	-0.26
CC1(C)CC(=O)C(C=NCCc2ccc(O)cc2)=C(O)C1	-10	-4	1	1.1	0.1
Cc1ccc(C(=O)Nc2c(C(=O)N3CCOCC3)cnn2-c2ccccc2)cc1	-16	-17	1.2	1.2	0.11
